PubChem BioAssay (EPA / NIEHS)
Calls of active or inactive are those of the source. The calls were made as follows: active = hit-call score of the fitted dose curve at least 0.9, where 1 is the maximum; inactive = score below 0.9.

Key:
Settings in all cases: mRNA level, 48 h; actives raise or lower the signal
[1] = read-out: Cyclin D1 (CCND1), CCND1 (gene 595); assay: LTEA_HepaRG_CCND1: Life Technologies and Expression Analysis (LTEA) Assay for Cyclin D1 (CCND1) using HepaRG (AID 2283451);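 as to AC50: differentiated human HepaRG liver cells in serum-free induction medium; TaqMan qRT-PCR transcript level normalised to ACTB GAPDH and POLR2A housekeeping genes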
Procedure, shortened: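 qRT-PCR (Fluidigm 96.96 array) read-out of transcript level, housekeeping-normalized (ACTB/GAPDH/POLR2A). HepaRG cells, 48 h chemical exposure, 8-point half-log series from 100 uM, 0.5% DMSO vehicle; gain or loss relative to DMSO baseline.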

[2] = read-out: flavin-containing dimethylaniline monooxygenases 3 (FMO3), FMO3 (gene 2328); assay: LTEA_HepaRG_FMO3: Life Technologies and Expression Analysis (LTEA) Assay for flavin-containing dimethylaniline monooxygenases 3 (FMO3) using HepaRG (AID 2283453);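 as to AC50: differentiated human HepaRG liver cells in serum-free induction medium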
Procedure, shortened: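 FMO3 transcript quantified by TaqMan qRT-PCR against three housekeeping genes after 48 h chemical exposure of HepaRG cells. Eight-point half-log series, top 100 uM, 0.5% DMSO vehicle; phenobarbital 1mM induction control; up- or down-regulation fitted.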

[3] = read-out: Cytochrome P450 (CYP1A1), CYP1A1 (gene 1543); assay: LTEA_HepaRG_CYP1A1: Life Technologies and Expression Analysis (LTEA) Assay for Cytochrome P450 (CYP1A1) using HepaRG (AID 2283454)
Procedure, shortened: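 qRT-PCR read-out: CYP1A1 transcript normalized to three housekeeping genes, fitted bidirectionally against 0.5% DMSO vehicle baseline. Human HepaRG cells, 48 h chemical exposure, 8-point half-log series topping at 100 uM.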

[4] = read-out: CFLAR gene, CFLAR (gene 8837); assay: LTEA_HepaRG_CFLAR: Life Technologies and Expression Analysis (LTEA) Assay for CFLAR gene using HepaRG (AID 2283455)
Procedure, shortened: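 qRT-PCR read-out (Fluidigm/TaqMan) of CFLAR mRNA, normalized to three housekeeping genes, in differentiated human HepaRG cells after 48 h chemical exposure; 8-point half-log series from 100 uM in 0.5% DMSO; bidirectional curve fitting versus DMSO.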

[5] = read-out: Forkhead box O1 (FOXO1), FOXO1 (gene 2308); assay: LTEA_HepaRG_FOXO1: Life Technologies and Expression Analysis (LTEA) Assay for Forkhead box O1 (FOXO1) using HepaRG (AID 2283456)
Procedure, shortened: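 HepaRG, 48 h exposure, 8-pt half-log series from 100 uM in 0.5% DMSO, duplicates; Fluidigm qRT-PCR mRNA, housekeeping-normalised; bidirectional fit vs DMSO baseline.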

[6] = read-out: growth arrest and DNA damage 45 (GADD45A), GADD45A (gene 1647); assay: LTEA_HepaRG_GADD45A: Life Technologies and Expression Analysis (LTEA) Assay for growth arrest and DNA damage 45 (GADD45A) using HepaRG (AID 2283458)
Procedure, shortened: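 Transcript induction or loss, quantified by TaqMan qRT-PCR against three housekeeping genes, is the read-out. HepaRG cells received chemicals for 48 h across eight half-log concentrations from 100 uM in 0.5% DMSO; gain and loss fitted relative to DMSO.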

[7] = read-out: Forkhead box O3 (FOXO3), FOXO3 (gene 2309); assay: LTEA_HepaRG_FOXO3: Life Technologies and Expression Analysis (LTEA) Assay for Forkhead box O3 (FOXO3) using HepaRG (AID 2283459)
Procedure, shortened: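 qRT-PCR readout of FOXO3 transcript, normalized to three housekeeping genes (ACTB, GAPDH, POLR2A); gain or loss fitted against 0.5% DMSO vehicle. HepaRG cells, 48 h chemical exposure, 8-point half-log series, top 100 uM.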

[8] = read-out: ABC Transporter (ABCB1), ABCB1 (gene 5243); assay: LTEA_HepaRG_ABCB1: Life Technologies and Expression Analysis (LTEA) Assay for ABC Transporter (ABCB1) using HepaRG (AID 2283460)
Procedure, shortened: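 HepaRG, 48 h exposure, 8-pt half-log series from 100 uM, 0.5% DMSO vehicle, duplicates. Readout: ABCB1 transcript by Fluidigm TaqMan qRT-PCR, housekeeping-normalized; bidirectional curve fit vs DMSO baseline.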

[9] = read-out: growth arrest and DNA damage 45 (GADD45B), GADD45B (gene 4616); assay: LTEA_HepaRG_GADD45B: Life Technologies and Expression Analysis (LTEA) Assay for growth arrest and DNA damage 45 (GADD45B) using HepaRG (AID 2283461)
Procedure, shortened: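 qRT-PCR read-out (Fluidigm TaqMan, housekeeping-normalized) of mRNA change in human HepaRG cells after 48 h chemical exposure; 8-point curve, top 100 uM, half-log steps, 0.5% DMSO vehicle; gain or loss fitted relative to DMSO baseline.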

[10] = read-out: ABC Transporter (ABCC3), ABCC3 (gene 8714); assay: LTEA_HepaRG_ABCC3: Life Technologies and Expression Analysis (LTEA) Assay for ABC Transporter (ABCC3) using HepaRG (AID 2283462)
Procedure, shortened: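 qRT-PCR read-out of ABCC3 transcript, normalized to three housekeeping genes (ACTB, GAPDH, POLR2A), after 48 h chemical exposure of human HepaRG cells. Eight half-log concentrations, highest 100 uM, in 0.5% DMSO; gain or loss fitted relative to DMSO baseline.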

[11] = read-out: ABC Transporter (ABCB11), ABCB11 (gene 8647); assay: LTEA_HepaRG_ABCB11: Life Technologies and Expression Analysis (LTEA) Assay for ABC Transporter (ABCB11) using HepaRG (AID 2283463)
Procedure, shortened: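 HepaRG, 48 h exposure, 8-pt half-log CRC top 100 uM, 0.5% DMSO vehicle, duplicates. Readout: TaqMan qRT-PCR of ABCB11 mRNA, housekeeping-normalized (ACTB/GAPDH/POLR2A). Bidirectional fit vs DMSO baseline.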

[12] = read-out: ABC Transporter (ABCC2), ABCC2 (gene 1244); assay: LTEA_HepaRG_ABCC2: Life Technologies and Expression Analysis (LTEA) Assay for ABC Transporter (ABCC2) using HepaRG (AID 2283464)
Procedure, shortened: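 qRT-PCR (TaqMan, Fluidigm array) read-out of ABCC2 mRNA, normalized to three housekeeping genes. Differentiated HepaRG cells were treated 48 h in serum-free induction medium with 8-point half-log series from 100 uM in 0.5% DMSO; curves fitted bidirectionally relative to DMSO.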

[13] = read-out: Broad substrate specificity ATP-binding cassette transporter ABCG2 (Homo sapiens) (UniProt Q9UNQ0); assay: LTEA_HepaRG_ABCG2: Life Technologies and Expression Analysis (LTEA) Assay for ABC Transporter (ABCG2) using HepaRG (AID 2283465)
Procedure, shortened: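 HepaRG, 48 h exposure, 8-pt half-log series from 100 uM, 0.5% DMSO vehicle, duplicates. Readout: ABCG2 transcript by qRT-PCR (Fluidigm array), housekeeping-normalized; bidirectional curve fit relative to DMSO baseline.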

[14] = read-out: ATP-citrate lyase (ACLY), ACLY (gene 47); assay: LTEA_HepaRG_ACLY: Life Technologies and Expression Analysis (LTEA) Assay for ATP-citrate lyase (ACLY) using HepaRG (AID 2283466)
Procedure, shortened: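 qRT-PCR readout of ACLY transcript after 48 h chemical treatment of HepaRG cells; expression normalized to three housekeeping genes. Eight-point half-log series, highest 100 uM, 0.5% DMSO vehicle. Gain or loss fitted against DMSO baseline.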

[15] = read-out: Peroxisomal acyl-coenzyme A oxidase 1 (ACOX1) gene, ACOX1 (gene 51); assay: LTEA_HepaRG_ACOX1: Life Technologies and Expression Analysis (LTEA) Assay for Peroxisomal acyl-coenzyme A oxidase 1 (ACOX1) gene using HepaRG (AID 2283467)
Procedure, shortened: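 HepaRG, 48 h chemical exposure, 8-pt half-log series from 100 uM top, 0.5% DMSO vehicle, duplicates. Readout: ACOX1 mRNA by Fluidigm qRT-PCR, housekeeping-normalized; bidirectional fit vs DMSO baseline.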

[16] = read-out: Alkaline Phosphatase, Placental (ALPP) gene, ALPP (gene 250); assay: LTEA_HepaRG_ALPP: Life Technologies and Expression Analysis (LTEA) Assay for Alkaline Phosphatase, Placental (ALPP) gene using HepaRG (AID 2283468);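 as to AC50: differentiated human HepaRG liver cells in serum-free induction medium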
Procedure, shortened: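 qRT-PCR readout of ALPP mRNA (Fluidigm TaqMan), normalized to ACTB/GAPDH/POLR2A, after 48 h chemical exposure of HepaRG cells; 8-point half-log series, top 100 uM, 0.5% DMSO vehicle. Bidirectional curve fit versus DMSO baseline.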

[17] = read-out: Bcl-2 (BAD) gene, BAD (gene 572); assay: LTEA_HepaRG_BAD: Life Technologies and Expression Analysis (LTEA) Assay for Bcl-2 (BAD) gene using HepaRG (AID 2283469)
Procedure, shortened: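 HepaRG, 48 h exposure, 8-pt half-log curve from 100 uM in 0.5% DMSO, duplicates. Readout: TaqMan qRT-PCR for BAD mRNA, housekeeping-normalised (ACTB/GAPDH/POLR2A); gain or loss fitted against DMSO baseline.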

[18] = read-out: Bcl-2 (BAX) gene, BAX (gene 581); assay: LTEA_HepaRG_BAX: Life Technologies and Expression Analysis (LTEA) Assay for Bcl-2 (BAX) gene using HepaRG (AID 2283470)
Procedure, shortened: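 Cells were thawed, plated for 48 h, moved to serum-free induction medium and dosed for 48 h (highest concentration 100 uM, half-log steps, 0.5% DMSO). Total RNA was then analysed for BAX expression by qRT-PCR.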

[19] = read-out: catalase (CAT), CAT (gene 847); assay: LTEA_HepaRG_CAT: Life Technologies and Expression Analysis (LTEA) Assay for catalase (CAT) using HepaRG (AID 2283452)
Procedure, shortened: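 HepaRG cells in serum-free induction medium, 0.5% DMSO vehicle, exposed 48 h in duplicate over 8 half-log concentrations from 100 uM. CAT mRNA measured by qRT-PCR, normalized to ACTB, GAPDH, POLR2A; bidirectional fit versus DMSO.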

Measured: AC50

Sequence of Broad substrate specificity ATP-binding cassette transporter ABCG2 (Homo sapiens) (Q9UNQ0 whole entry, looked up): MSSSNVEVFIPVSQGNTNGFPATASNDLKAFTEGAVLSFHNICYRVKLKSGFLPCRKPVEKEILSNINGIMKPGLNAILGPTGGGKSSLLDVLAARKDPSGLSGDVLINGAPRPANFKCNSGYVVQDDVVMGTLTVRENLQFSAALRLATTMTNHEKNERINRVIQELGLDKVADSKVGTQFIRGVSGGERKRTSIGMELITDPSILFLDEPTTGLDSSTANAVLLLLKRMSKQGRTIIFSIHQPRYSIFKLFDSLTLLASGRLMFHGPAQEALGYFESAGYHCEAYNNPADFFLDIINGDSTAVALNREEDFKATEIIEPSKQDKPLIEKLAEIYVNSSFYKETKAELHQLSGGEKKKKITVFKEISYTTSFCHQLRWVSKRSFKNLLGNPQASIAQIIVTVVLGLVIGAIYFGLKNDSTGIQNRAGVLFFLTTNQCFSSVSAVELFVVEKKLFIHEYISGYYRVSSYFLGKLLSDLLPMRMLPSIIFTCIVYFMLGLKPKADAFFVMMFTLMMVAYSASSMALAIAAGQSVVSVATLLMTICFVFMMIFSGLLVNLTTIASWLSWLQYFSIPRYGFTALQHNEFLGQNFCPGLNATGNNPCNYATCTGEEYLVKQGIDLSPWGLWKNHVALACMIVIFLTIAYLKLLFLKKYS

CC1(C)NC(=O)N(c2ccc([N+](=O)[O-])c(C(F)(F)F)c2)C1=O
active: [2] 76.6 µM | [6] 50 µM | [8] 50 µM | [10] 75.3 µM | [11] 77.1 µM | [13] 29.3 µM | [14] 76.5 µM | [15] 63.7 µM | [16] 50 µM
inactive: [1] | [3] | [4] | [5] | [7] | [9] | [12] | [17] | [18]

Cc1ncc(CO)c(CO)c1O
active: [3] 65.3 µM
not listed: [6] | [12]
inactive: all other assays above

CCCOC(=O)c1cc(O)c(O)c(O)c1
active: [3] 10.1 µM | [8] 4.06 µM | [12] 6.03 µM | [13] 4.97 µM
not listed: [2] | [17] | [18]
inactive: all other assays above

COc1cc(C(=O)NC2CCN(C)CC2)ccc1Nc1ncc2c(n1)N(C1CCCC1)CC(F)(F)C(=O)N2C
inactive: [7] | [18]
active: [1] 46.5 µM | [19] 15.3 µM | [2] 12.6 µM | [3] 2.11 µM | [4] 14.4 µM | [5] 11.5 µM | [6] 4.65 µM | [8] 6.41 µM | [9] 25.4 µM | [10] 46.5 µM | [11] 4.65 µM | [12] 21.5 µM | [13] 4.65 µM | [14] 32.4 µM | [15] 12.2 µM | [16] 3.13 µM | [17] 11.1 µM

CC(C)(O)c1ccc(CNC(=O)c2cccnc2Oc2ccc3nonc3c2)cc1
active: [3] 34.7 µM | [8] 50 µM | [12] 50 µM
inactive: all other assays above

CN(C)C(=O)C1(N2CCCCC2)CCN(CC[C@@]2(c3ccc(Cl)c(Cl)c3)CN(C(=O)c3ccccc3)CCO2)CC1
active: [1] 47.2 µM | [19] 17.2 µM | [2] 13.7 µM | [3] 24.7 µM | [4] 61.9 µM | [5] 47.2 µM | [8] 23.4 µM | [9] 29 µM | [10] 79.4 µM | [11] 26 µM | [12] 23.7 µM | [14] 47.2 µM | [15] 88.1 µM | [16] 14.9 µM | [18] 27.1 µM
inactive: [6] | [7] | [13] | [17]
